{"source": "PubChem BioAssay (EPA / NIEHS)", "key": {"[1]": {"molecular_target": "Thyroid hormone receptor alpha (Rattus norvegicus) + Thyroid hormone receptor beta (Rattus norvegicus) (UniProt P18113+P63059)", "test": "TOX21_TR_LUC_GH3_Antagonist_Followup: Tox21 GH3 Thyroid Hormone Receptor Antagonism Luciferase Follow-Up Assay (AID 2283942)", "outline": "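Luminescence read-out (ONE-Glo, 30 min at room temperature) in GH3 reporter cells challenged with 1.0 nM T3 final. Compounds ran at 92 uM to 5nM over 15 concentrations for 24 h; DMSO served as negative control and baseline.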"}, "[2]": {"molecular_target": "THRA (gene 7067) (UniProt P10827)", "sequence (P10827 whole entry, looked up, the tested form may be a part)": "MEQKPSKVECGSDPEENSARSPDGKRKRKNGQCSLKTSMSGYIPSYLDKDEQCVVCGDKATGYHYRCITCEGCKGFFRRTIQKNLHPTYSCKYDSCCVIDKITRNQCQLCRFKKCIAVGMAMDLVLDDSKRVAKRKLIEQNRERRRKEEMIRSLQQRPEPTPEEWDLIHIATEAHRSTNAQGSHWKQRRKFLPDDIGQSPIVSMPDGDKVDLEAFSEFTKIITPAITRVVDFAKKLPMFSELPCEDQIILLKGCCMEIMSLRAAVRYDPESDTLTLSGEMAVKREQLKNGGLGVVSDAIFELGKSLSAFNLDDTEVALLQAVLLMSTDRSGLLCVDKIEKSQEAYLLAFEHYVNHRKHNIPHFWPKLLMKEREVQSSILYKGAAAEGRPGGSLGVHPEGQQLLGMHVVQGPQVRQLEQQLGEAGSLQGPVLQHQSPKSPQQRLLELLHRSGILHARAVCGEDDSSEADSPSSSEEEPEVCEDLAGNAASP", "test": "TOX21_TRA_COA_Antagonist_Followup_ratio: Tox21 Thyroid Hormone Receptor alpha Antagonism through Coactivator Recruitment Follow-Up Assay, Ratio (AID 2283953)", "outline": "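We measured antagonism of T3-type coactivator recruitment using a TR-FRET ratio (emission 520 and 495 nm) between a Tb-labelled anti-GST antibody on TRα LBD (2.5 nM) and SRC-2 peptide (200 nM). Activity was scaled between DMSO and T3 wells.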"}, "[3]": {"molecular_target": "THRB (gene 7068) (UniProt P10828)", "sequence (P10828 whole entry, looked up, the tested form may be a part)": "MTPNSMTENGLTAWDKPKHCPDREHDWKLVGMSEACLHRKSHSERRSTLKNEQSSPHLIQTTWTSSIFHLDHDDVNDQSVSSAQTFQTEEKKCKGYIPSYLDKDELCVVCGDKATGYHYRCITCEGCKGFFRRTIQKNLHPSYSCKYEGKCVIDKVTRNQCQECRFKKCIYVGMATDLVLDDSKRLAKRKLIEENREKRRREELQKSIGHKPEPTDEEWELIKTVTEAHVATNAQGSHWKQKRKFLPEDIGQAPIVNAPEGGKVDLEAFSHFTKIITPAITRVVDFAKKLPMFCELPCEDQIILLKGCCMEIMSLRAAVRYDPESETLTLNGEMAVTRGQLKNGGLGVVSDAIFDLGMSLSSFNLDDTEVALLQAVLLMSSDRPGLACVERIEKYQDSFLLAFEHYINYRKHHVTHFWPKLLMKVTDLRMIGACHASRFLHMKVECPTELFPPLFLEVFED", "test": "TOX21_TRB_BLA_Antagonist_Followup_ratio: Tox21 Thyroid Hormone Receptor beta Antagonism Beta-lactamase (BLA) Follow-Up Assay, Ratio (AID 2283958)", "outline": "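Using charcoal-stripped 2% FBS medium, human TRβ-LBD/GAL4 reporter HEK293T cells received test compounds for 18 h. The endpoint is the cleaved-to-uncleaved substrate ratio (460/530 nm).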"}, "[4]": {"molecular_target": "PGR (gene 5241) (UniProt P06401)", "sequence (P06401 whole entry, looked up)": "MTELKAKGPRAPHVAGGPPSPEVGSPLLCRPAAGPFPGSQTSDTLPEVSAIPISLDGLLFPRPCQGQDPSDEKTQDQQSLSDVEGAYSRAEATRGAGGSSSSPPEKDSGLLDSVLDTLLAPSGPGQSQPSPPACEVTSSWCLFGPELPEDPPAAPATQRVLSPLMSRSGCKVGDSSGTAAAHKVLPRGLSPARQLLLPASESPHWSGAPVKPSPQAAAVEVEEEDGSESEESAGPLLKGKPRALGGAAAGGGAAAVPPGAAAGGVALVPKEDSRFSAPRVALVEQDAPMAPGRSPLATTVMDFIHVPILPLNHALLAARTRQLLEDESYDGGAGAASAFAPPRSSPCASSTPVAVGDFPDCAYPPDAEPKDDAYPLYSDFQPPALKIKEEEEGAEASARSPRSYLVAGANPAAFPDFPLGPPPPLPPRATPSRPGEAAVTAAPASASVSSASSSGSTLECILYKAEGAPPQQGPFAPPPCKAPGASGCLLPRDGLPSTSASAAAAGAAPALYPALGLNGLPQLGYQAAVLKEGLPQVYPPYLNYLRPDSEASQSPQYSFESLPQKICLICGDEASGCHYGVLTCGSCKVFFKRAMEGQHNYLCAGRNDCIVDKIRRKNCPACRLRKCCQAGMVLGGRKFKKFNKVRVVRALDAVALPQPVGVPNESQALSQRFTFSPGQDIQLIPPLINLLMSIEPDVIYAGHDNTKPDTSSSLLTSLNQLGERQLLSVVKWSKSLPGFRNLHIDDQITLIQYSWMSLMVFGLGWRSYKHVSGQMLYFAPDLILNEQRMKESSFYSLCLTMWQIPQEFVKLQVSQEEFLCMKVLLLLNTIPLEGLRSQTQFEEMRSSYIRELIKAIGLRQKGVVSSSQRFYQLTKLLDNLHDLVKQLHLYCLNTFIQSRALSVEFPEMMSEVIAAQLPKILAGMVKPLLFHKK", "test": "TOX21_PR_BLA_Followup_Antagonist_ratio: Tox21 HEK293 Progesterone Receptor (PR) Antagonism Beta-lactamase Follow-Up Assay, Ratio (AID 2283934)", "experimental": "TOX21_PR_BLA_Followup is a secondary assay for specificity for the TOX21_PR_BLA_Agonist assay. To differentiate true PR agonists from cytotoxic substances, this follow up assay is multiplexed with a cell viability assay. The compounds were also tested for auto fluorescence that may interfere with the biological target readout resulting in potential false positives and/or negatives. To identify the compounds that stimulate PR signaling, a PR-UAS-bla GripTite cell line i.e. PR-UAS-bla HEK293T (Invitrogen, Carlsbad, CA, USA) containing a beta-lactamase reporter gene under the control of an UAS response element was used to screen Tox21 10K compound library. The cytotoxicity of the Tox21 compound library against the PR-bla cell line was tested in parallel by measuring the cell viability using CellTiter-Glo assay in the same wells. TOX21_PR_BLA_Followup_Antagonist_ratio is an assay readout measuring reporter gene via receptor activity and designed using inducible reporter (beta lactamase induction) detected with GAL4 b-lactamase reporter gene. The signal is derived from the ratio of cleaved (ch2) to uncleaved (ch1) reporter gene substrate used as the measure of target activity.Data from the assay component TOX21_PR_BLA_Followup_Antagonist_ratio was analyzed into 1 assay endpoint. This assay endpoint, TOX21_PR_BLA_Followup_Antagonist_ratio, was analyzed in the positive analysis fitting direction relative to DMSO as the negative control and baseline of activity. Using a type of inducible reporter, measures of receptor for gain-of-signal activity can be used to understand the reporter gene at the pathway-level as they relate to the gene NR3C3. Furthermore, this assay endpoint can be referred to as a primary readout, because this assay has produced multiple assay endpoints where this ratio serves a reporter gene function to understand target activity. To generalize the intended target to other relatable targets, this assay endpoint is annotated to the nuclear receptor intended target family, where the subfamily is steroidal.\nAssay Protocol: PR-UAS-bla HEK293T cells were dispensed at 3,000 cells/4 uL of assay medium containing 2% charcoal stripped FBS per well into black wall/clear-bottom 1536-well plates using a Multidrop Combi (ThermoFisher Scientific, Waltham, MA) dispenser. After the assay plates were incubated at a 37C and 5% CO2 for 6 hr, 23 nL of compounds dissolved in DMSO, positive controls or DMSO only was transferred to the assay plate by a Pintool station (Kalypsys, San Diego, CA), followed by addition of 1 uL (1nM as final concentration) of Promegestone (R5020) in assay medium using a BioRAPTR FRD (Flying Reagent Dispenser, Aurora Discovery, San Diego, CA). The plates were incubated at 37C and 5% CO2 for 16 hr. Then 1 uL of LiveBLAzer B/G FRET substrate was added using a FRD. After the plates were incubated at room temperature for 2 hours, fluorescence intensity was measured by an Envision plate reader (PerkinElmer, Shelton, CT)."}, "[5]": {"test": "TOX21_PR_BLA_Followup_Agonist_viability: Viability Assessment in the Tox21 HEK293 Progesterone Receptor (PR) Agonism Beta-lactamase Follow-Up Assay (AID 2283935)", "outline": "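Viability is read as CellTiter-Glo luminescence, where loss of signal indicates cytotoxicity. The cells are PR-UAS-bla HEK293T given compounds for 16 hr at 37C and 5% CO2, in the same wells used for the bla readout.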"}, "[6]": {"test": "TOX21_PR_BLA_Followup_Antagonist_viability: Viability Assessment in the Tox21 HEK293 Progesterone Receptor (PR) Antagonism Beta-lactamase Follow-Up Assay (AID 2283936)", "outline": "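PR-UAS-bla HEK293T cells in medium with 2% charcoal-stripped FBS were treated with compounds plus R5020 for 16 hr at 37C. After the beta-lactamase read, CellTiter-Glo was added to the same wells and luminescence read after 30 min at room temperature.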"}, "[7]": {"molecular_target": "PGR (gene 5241) (UniProt P06401)", "test": "TOX21_PR_LUC_Followup_Agonist: Tox21 HEK293 Progesterone Receptor (PR) Agonism Luciferase Follow-Up Assay (AID 2283937; active means hit-call score of the fitted dose curve at least 0.9, where 1 is the maximum; inactive means score below 0.9)", "outline": "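In HEK293 cells stably expressing PR-A with a luciferase reporter, compounds were incubated 16 h at 37C, and induced luminescence was quantified with ONE-Glo, multiplexed with cell viability.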"}, "[8]": {"molecular_target": "PGR (gene 5241) (UniProt P06401)", "test": "TOX21_PR_LUC_Followup_Antagonist: Tox21 HEK293 Progesterone Receptor (PR) Antagonism Luciferase Follow-Up Assay (AID 2283938);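 further: curve fitted upward as signal gain over DMSO baseline despite antagonist label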", "outline": "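Luminescence from ONE-Glo reagent, measured after 30 min at room temperature, served as readout. Cells (HEK293 carrying PR-A-luc) had been treated 16 h at 37C with DMSO-dissolved compounds. Activity was fitted against DMSO controls.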"}, "[9]": {"test": "TOX21_PR_LUC_Followup_Antagonist_viability: Viability Assessment in the Tox21 HEK293 Progesterone Receptor (PR) Antagonism Luciferase Follow-Up Assay (AID 2283940)", "outline": "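Loss of CellTiter-Glo ATP signal indicates cytotoxicity in HEK293-PR-A-luc cells grown in 10% charcoal-stripped FBS medium, seeded 3,000 per well and incubated 16 h with compound at 37C.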"}, "[10]": {"test": "TOX21_PR_LUC_Followup_Agonist_viability: Viability Assessment in the Tox21 HEK293 Progesterone Receptor (PR) Agonism Luciferase Follow-Up Assay (AID 2283941)", "outline": "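Seeding: HEK293-PR-A-luc, 3,000 cells/well, 5 h at 37C. Treatment: compound in DMSO, 16 h, 37C. Read: CellTiter-Glo ATP luminescence, signal loss taken as lower viability.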"}}, "note": "Inconclusive results are not listed. Active and inactive are the calls of the source. How the source made its calls, unless noted: active means hit-call score of the fitted dose curve at least 0.9, where 1 is the maximum; inconclusive means response in the unintended direction; inactive means score below 0.9."}
{"smiles": "CCCCNC(=O)n1c(NC(=O)OC)nc2ccccc21", "values": [{"measurement": "outcome", "setting": "[1]", "result": "inactive"}, {"measurement": "outcome", "setting": "[2]", "result": "inactive"}, {"measurement": "outcome", "setting": "[3]", "result": "inactive"}]}
{"smiles": "CN(C)C(=S)SSC(=S)N(C)C", "values": [{"measurement": "AC50", "setting": "[1]", "result": "24.3 µM (active)"}, {"measurement": "outcome", "setting": "[2]", "result": "inactive"}, {"measurement": "outcome", "setting": "[3]", "result": "inactive"}]}
{"smiles": "CO/C=C(/C(=O)OC)c1ccccc1Oc1cc(Oc2ccccc2C#N)ncn1", "values": [{"measurement": "AC50", "setting": "[1]", "result": "3.91 µM (active)"}, {"measurement": "outcome", "setting": "[2]", "result": "inactive"}, {"measurement": "outcome", "setting": "[3]", "result": "inactive"}]}
{"smiles": "CCc1nn(C)c(C(=O)NCc2ccc(C(C)(C)C)cc2)c1Cl", "values": [{"measurement": "outcome", "setting": "[1]", "result": "inactive"}, {"measurement": "outcome", "setting": "[3]", "result": "inactive"}]}
{"smiles": "N#CC(CCc1ccc(Cl)cc1)(Cn1cncn1)c1ccccc1", "note": "(stereo not drawn)", "values": [{"measurement": "AC50", "setting": "[4]", "result": "17.8 µM (active)"}, {"measurement": "outcome", "setting": "[5]", "result": "inactive"}, {"measurement": "outcome", "setting": "[6]", "result": "inactive"}, {"measurement": "outcome", "setting": "[7]", "result": "inactive"}, {"measurement": "AC50", "setting": "[8]", "result": "22.5 µM (active)"}, {"measurement": "outcome", "setting": "[9]", "result": "inactive"}, {"measurement": "outcome", "setting": "[10]", "result": "inactive"}]}
{"smiles": "CCOP(=S)(OCC)SCn1c(=O)oc2cc(Cl)ccc21", "values": [{"measurement": "AC50", "setting": "[4]", "result": "24.9 µM (active)"}, {"measurement": "outcome", "setting": "[5]", "result": "inactive"}, {"measurement": "outcome", "setting": "[6]", "result": "inactive"}, {"measurement": "AC50", "setting": "[8]", "result": "32.8 µM (active)"}, {"measurement": "outcome", "setting": "[9]", "result": "inactive"}]}
{"smiles": "COc1ccc(C(c2ccc(OC)cc2)C(Cl)(Cl)Cl)cc1", "values": [{"measurement": "AC50", "setting": "[4]", "result": "6.48 µM (active)"}, {"measurement": "outcome", "setting": "[5]", "result": "inactive"}, {"measurement": "outcome", "setting": "[6]", "result": "inactive"}, {"measurement": "AC50", "setting": "[8]", "result": "15.2 µM (active)"}, {"measurement": "outcome", "setting": "[9]", "result": "inactive"}]}
{"smiles": "C=CC1(C)OC(=O)N(c2cc(Cl)cc(Cl)c2)C1=O", "note": "(stereo not drawn)", "values": [{"measurement": "outcome", "setting": "[4]", "result": "inactive"}, {"measurement": "outcome", "setting": "[5]", "result": "inactive"}, {"measurement": "outcome", "setting": "[6]", "result": "inactive"}, {"measurement": "outcome", "setting": "[8]", "result": "inactive"}, {"measurement": "outcome", "setting": "[9]", "result": "inactive"}, {"measurement": "outcome", "setting": "[10]", "result": "inactive"}]}
{"smiles": "COC(=O)N(OC)c1ccccc1COc1ccn(-c2ccc(Cl)cc2)n1", "values": [{"measurement": "AC50", "setting": "[4]", "result": "7.24 µM (active)"}, {"measurement": "outcome", "setting": "[5]", "result": "inactive"}, {"measurement": "outcome", "setting": "[6]", "result": "inactive"}, {"measurement": "AC50", "setting": "[8]", "result": "13.6 µM (active)"}, {"measurement": "outcome", "setting": "[9]", "result": "inactive"}, {"measurement": "outcome", "setting": "[10]", "result": "inactive"}, {"measurement": "AC50", "setting": "[1]", "result": "1.09 µM (active)"}, {"measurement": "outcome", "setting": "[2]", "result": "inactive"}, {"measurement": "AC50", "setting": "[3]", "result": "4.01 µM (active)"}]}
{"smiles": "CON(C)C(=O)Nc1ccc(Cl)c(Cl)c1", "values": [{"measurement": "outcome", "setting": "[4]", "result": "inactive"}, {"measurement": "outcome", "setting": "[5]", "result": "inactive"}, {"measurement": "outcome", "setting": "[6]", "result": "inactive"}, {"measurement": "outcome", "setting": "[9]", "result": "inactive"}, {"measurement": "outcome", "setting": "[10]", "result": "inactive"}]}
